Shown is part of a subset that was picked to be rich in hits.
USP2a block: USP2a (human) protease inhibition; O75604; USP2 core, Ub-CHOP2 coupled fluorogenic reporter, 485/531; Potency, µM (series often up to 38.3 µM), inactives show at the top dose activity change, negative = inhibition, usual class: inhibitors; 0.01% of 330,000 active; AID 463254;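 further: plate controls were DMSO wells for no effect and full inhibition by NEM control for full effect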
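Cell-free coupled assay: 10nM USP2 core preincubated 30min RT with compound in Tris-HCl pH 8.0/CaCl2/CHAPS buffer, then 25nM Ub-CHOP2 and 25nM reporter substrate; fluorescence (Ex 485/Em 531) read after 60min RT, normalized to NEM inhibition, concentration-response curves fitted.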
Eya2 phos inh: inhibitors of human Eya2 phosphatase activity | O00167 | recombinant Eya2, OMFP fluorescence dephosphorylation (OMFP is methylfluorescein phosphate) | Potency, µM (highest dose often 76.9 µM), for the others: at the highest dose activity, negative = inhibition, most hits filed as inhibitors | 0.006% of 330,000 active; further: on the % scale 0 is the no-effect control and ±100 the full control effect
Target sequence (O00167 whole entry, looked up): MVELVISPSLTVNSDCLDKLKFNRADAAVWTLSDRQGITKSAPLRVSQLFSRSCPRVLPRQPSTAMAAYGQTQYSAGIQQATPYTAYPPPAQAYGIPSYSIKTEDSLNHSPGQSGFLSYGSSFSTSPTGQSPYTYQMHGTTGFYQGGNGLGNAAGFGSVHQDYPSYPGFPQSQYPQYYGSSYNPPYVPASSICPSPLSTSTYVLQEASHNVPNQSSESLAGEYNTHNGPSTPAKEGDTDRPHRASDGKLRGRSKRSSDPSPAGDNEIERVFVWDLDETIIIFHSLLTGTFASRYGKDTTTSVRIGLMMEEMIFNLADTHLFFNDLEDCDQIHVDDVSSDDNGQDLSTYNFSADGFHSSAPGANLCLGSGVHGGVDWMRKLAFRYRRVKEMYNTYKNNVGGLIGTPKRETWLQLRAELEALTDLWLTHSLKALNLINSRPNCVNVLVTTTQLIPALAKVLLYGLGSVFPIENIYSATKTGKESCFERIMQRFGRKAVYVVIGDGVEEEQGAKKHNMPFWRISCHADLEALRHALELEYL
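Eya2 (0.2 uM) preincubated 10 min at ambient with compound, then OMFP substrate added at 50 uM; 10 min reaction in 50 mM HEPES pH 7.5, 50 mM NaCl, 5 uM MgCl2, 0.05% BSA, 1 mM DTT. Fluorescence read at Ex 485/Em 525 nm.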
MmCpn inh: inhibitors of Methanococcus maripaludis chaperonin TRiC (MmCpn) | purified Mm-Cpn ATPase, ADP Transcreener TR-FRET | Potency, µM (doses to about 76.9 µM), without a hit: at the top dose activity, negative = inhibition, hits mostly inhibitors | 0.031% of 330,000 active | AID 504842; further: on the % scale 0 is the no-effect control and ±100 the full control effect; nearly all actives have a fitted effect of over 80% in size
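25 nM Mm-CPN + cpd, 10 min 37°C; + 10 uM ATP, 30 min 37°C; buffer 30 mM Tris pH 7.4, 100 mM KCl, 5 mM MgCl2, 1 mM DTT; Transcreener ADP HTRF detection 30 min RT.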
a7 integrin act: activators of alpha7 integrin expression for muscular dystrophy | alpha7betagal myoblasts, beta-gal FDG fluorescence, 48 h | Potency, µM (titrated, usually from 38.3 µM), for the others: at the top dose activation, most hits filed as activators | 0.064% of 350,000 active | AID 624291;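 further: 100% = response of the positive control SU9516; nearly all actives have a fitted effect of over 60% in size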
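alpha7betagal+/- myoblasts (passage 13, 250/well) treated 48 h at 37C with compounds at 1:260 dilution of DMSO stock. Lysed, then beta-galactosidase activity read as FDG fluorescence (ex 480/em 540) after 30 min, with pre-read for autofluorescence.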
p53 reactivator: re-activators of mutant p53; H1299 p53-A138V BP100-luciferase reporter, luminescence, 24 h; Potency, µM (top dose mostly 92.2 µM), for inactives: at the top dose activity change, positive = activation, usual class: activators; 0.063% of 320,000 active; AID 504706; further: % of control where 0% means no effect; nearly all actives have a fitted effect of over 45% in size
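p53-null H1299 cells stably carrying temperature-sensitive p53-A138V and a BP100-luciferase reporter were pinned with compounds (4-point, 1:5 series) and held 24 hrs at 37 deg C. Luminescence was read 10 min after detection reagent.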
ClpP mod: qHTS Assay for Activators of ClpP. ATP-dependent Clp protease proteolytic subunit (Bacillus subtilis (strain 168)), P80244. purified B. subtilis ClpP, FRET peptide cleavage, 20 min. Potency, µM (series often up to 57.5 µM), inactives show at the top dose activity change, negative = active. 1.9% of 340,000 active; active means well fitted falling curve with a large enough effect; inconclusive means small, poorly fitted or top-dose-only effect; inactive means no such curve, though single readings can be large or run the other way; further: the source files actives as falling curves though it sought activators and does not explain the sign; nearly all actives have a fitted effect of over 65% in size
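Purified B. subtilis ClpP, 10 microg/mL final in Tris/HCl pH8 with KCl, BSA, glycerol and Tween-20, cleaved an Abz/nitrotyrosine-quenched decapeptide. Fluorescence (ex 320, em 430) was read at 0 and 20 min at room temperature. Delta was normalized to 5.8 microM ADEP and DMSO/no-enzyme controls.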
Starred values were filed as active, the others as inactive. Unless noted, the call rests on the fitted dose curve; in most records, active means well fitted curve in the direction sought with a large enough effect; inconclusive means small, poorly fitted or top-dose-only effect, or another doubt; inactive means no such curve, though single readings can be large; an effect the other way counts as inactive or inconclusive. Potency means the concentration at half of the fitted maximal effect.

How did O=C(Cc1coc2cc3c(cc12)CCC3)NC1CCCCCCC1 do in these assays?
USP2a block: 1%; Eya2 phos inh: -10%; MmCpn inh: -5%; a7 integrin act: -30%; p53 reactivator: 9%; ClpP mod: 1%

What do the screens show for `CC(OC(=O)CCN=C1NS(=O)(=O)c2ccccc21)C(=O)Nc1ccc(F)c(F)c1F` (centres undefined)?
USP2a block: 1%; Eya2 phos inh: 26%; MmCpn inh: -1%; a7 integrin act: -8%; p53 reactivator: 6%; ClpP mod: 32µM*

How did O=C(CNC(=S)N(Cc1ccccc1)Cc1cccnc1)NC1CCCC1 do in these assays?
USP2a block: 2%; Eya2 phos inh: 3%; MmCpn inh: 3%; a7 integrin act: 9%; p53 reactivator: -13%; ClpP mod: -2%

How did COc1ccccc1-c1sc2ccccc2c1-c1ccc(OCCN2CCOCC2)cc1 do in these assays?
USP2a block: -1%; Eya2 phos inh: -5%; MmCpn inh: 40µM*; a7 integrin act: -4%; p53 reactivator: -5%; ClpP mod: -24%

How did CCCSc1nc(N2CCOCC2)c2c(c1C#N)CCCC2 do in these assays?
USP2a block: 0%; Eya2 phos inh: -6%; MmCpn inh: -3%; a7 integrin act: -17%; p53 reactivator: 15%; ClpP mod: -11%

How did Oc1ccc(/C=N/NC(=S)NCc2ccco2)cc1 do in these assays?
USP2a block: 2%; Eya2 phos inh: 2%; MmCpn inh: 1%; a7 integrin act: 3%; p53 reactivator: -2%; ClpP mod: -6%

Results for Cc1ccccc1NC(=O)c1ccc2c(c1)c(C)c(C)n2Cc1ccccc1 ?
ClpP mod: -11%

Results for Cc1ccc2occ(CC(=O)Nc3ccc(Cl)c(C(F)(F)F)c3)c2c1 ?
ClpP mod: 0%

How did CCCCOC(=O)Cc1c(O)c2ccccc2[nH]c1=O do in these assays?
USP2a block: -1%; Eya2 phos inh: -4%; MmCpn inh: 0%; a7 integrin act: -8%; p53 reactivator: -2%; ClpP mod: inconclusive

Results for COc1cc(-c2cc(-c3ccccc3)nc(SCC(=O)Nc3nccs3)c2C#N)cc(OC)c1OC ?
USP2a block: 0%; Eya2 phos inh: 6%; MmCpn inh: 0%; a7 integrin act: 7%; p53 reactivator: -5%; ClpP mod: 25µM*

How did CCCNC(=S)N1CCN(C)CC1 do in these assays?
USP2a block: -1%; Eya2 phos inh: -6%; MmCpn inh: 1%; a7 integrin act: 0%; p53 reactivator: -4%; ClpP mod: 7.1µM*

What do the screens show for `CCN(CC(=O)NC(C)C)Cc1nc2sc3c(c2c(=O)[nH]1)CCC3`?
USP2a block: 0%; Eya2 phos inh: -16%; MmCpn inh: 0%; a7 integrin act: -3%; p53 reactivator: 0%; ClpP mod: 13µM*

What do the screens show for `Cc1ccc(OC(=O)COc2ccccc2C)c(-n2nc3ccccc3n2)c1`?
USP2a block: 1%; Eya2 phos inh: -8%; MmCpn inh: 0%; a7 integrin act: 6%; p53 reactivator: 40µM*; ClpP mod: inconclusive

Results for CCN(CC)S(=O)(=O)c1ccc(NC(=O)c2cc(-c3cccs3)nc3ccccc23)cc1 ?
USP2a block: -2%; Eya2 phos inh: 9%; MmCpn inh: -16%; a7 integrin act: 1%; p53 reactivator: 4%; ClpP mod: 28µM*

Results for COc1ccc(OC)c(/C=C2\Cc3ccccc3C2=O)c1 ?
ClpP mod: -5%

How did CC1(C)Cc2cccc(OCC(=O)OCC(=O)Nc3ccccc3)c2O1 do in these assays?
USP2a block: 0%; Eya2 phos inh: -9%; MmCpn inh: 0%; a7 integrin act: 0%; p53 reactivator: 4%; ClpP mod: -2%

What do the screens show for `O=C(c1cccn2c(=O)c3ccc(Cl)cc3nc12)N1CCN(Cc2ccc3c(c2)OCO3)CC1`?
USP2a block: -1%; Eya2 phos inh: -4%; MmCpn inh: -1%; a7 integrin act: -8%; p53 reactivator: 2%; ClpP mod: 22µM*
